42 sequences from article PMC7819943, “Rice protein-binding microarrays: a tool to detect cis-acting elements near promoter regions in rice” can be followed below.

Over roughly 35,000 sequences, “fluorescence intensity (a.u.)” has its median near 10,000; the highest 2% begin near 52,000. The full list was thinned out, with the highest values kept by preference.

The target in the assay is T1, OsWOX13 (Oryza sativa, UniProt Q5QMM3 1-267).
T1 sequence: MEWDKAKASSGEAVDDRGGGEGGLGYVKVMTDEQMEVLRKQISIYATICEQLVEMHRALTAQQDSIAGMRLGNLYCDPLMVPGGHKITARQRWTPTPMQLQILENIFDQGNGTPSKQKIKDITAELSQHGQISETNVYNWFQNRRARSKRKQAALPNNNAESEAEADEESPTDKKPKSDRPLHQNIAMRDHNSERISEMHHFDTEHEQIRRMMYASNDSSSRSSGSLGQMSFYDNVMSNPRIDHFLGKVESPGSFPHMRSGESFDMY
As to the kind of experiment: protein-binding microarray (RPBM); PBS, 2% BSA, 51.3 ng/ul salmon testes DNA, 50 uM zinc acetate, 200 nM TF, 25 C, 1 h; high values mean tight binding. To be noted: protein: recombinant; tags: N-terminal polyhistidine and DsRed monomer fusion (pET32a); label: CyDye5-dUTP incorporated in the synthesized complementary strand; 3' TTTTT single-stranded linker to array surface; dsDNA, one strand shown. The method, boiled down: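 The binding signal is fluorescence intensity per feature, in arbitrary units, read on an Axon 4000B scanner. Polyhistidine- and DsRed-tagged transcription factors (N-terminal fusions) from E. coli BL21-CodonPlus were purified on Ni–NTA and applied at 200 nM for 1 h at 25 °C to a double-stranded, BSA-blocked custom Agilent array in buffer with 50 µM zinc acetate.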
On to “AGATTAATTAGGCTTAATAGATTCGTCTACGTTTAATACTCGGAGTCACCTAGTGCAG”, for which the binding signal is 20900 fluorescence intensity (a.u.).
For “GCCAAATTAGATGGAAAGTTGGTTATATAGGTGTTTATATCGGAGTCACCTAGTGCAG” the value was 29100 fluorescence intensity (a.u.).
To “AATTATACAATCAATCAAATACTGAAATTTAAAATTGGTACGGAGTCACCTAGTGCAG” belongs 15800 fluorescence intensity (a.u.); to “CAAAAGAACAATTATTGATCAACTAATGTACACGTCCCAGCGGAGTCACCTAGTGCAG”, 13900 fluorescence intensity (a.u.); to “AGCTGAAATTAAGAACAGACAGACATGATCACAGATCGAGCGGAGTCACCTAGTGCAG”, 10100 fluorescence intensity (a.u.).
Turning to “TGATGATTAGTCGATTACTGTTTTCCTATAGCCATCGTTACGGAGTCACCTAGTGCAG”, the binding signal is 30100 fluorescence intensity (a.u.).
To “AGGAATATATATAATTTACAAATAACTAAAATTTGATATTCGGAGTCACCTAGTGCAG” belongs 4110 fluorescence intensity (a.u.).
On to “ATCTGTCACATTAGACATAAATAAAATATTTGCGAAATGTCGGAGTCACCTAGTGCAG”, for which the binding signal was 3540 fluorescence intensity (a.u.).
To “AAGTGTTTGTAATTACTAAAATTTTGACATGAATTCAAATCGGAGTCACCTAGTGCAG” belongs 8700 fluorescence intensity (a.u.); to “GAGTAATTACTAATTAGCTGGTACACTCAATCCAGTACGGCGGAGTCACCTAGTGCAG”, 59000 fluorescence intensity (a.u.).
To “ACTCAGTATACACTAATTAGCAATTATTACCGAAATTGTACGGAGTCACCTAGTGCAG” belongs 23400 fluorescence intensity (a.u.).
Regarding “TGGTATTTAATTATTTGTTAGAGTCATCATTGGTCTATAACGGAGTCACCTAGTGCAG”, the binding signal is 8940 fluorescence intensity (a.u.).
In the case of “TTTAATTTGTTCATTAAAGACCTAAGAGCTAATAAACGGACGGAGTCACCTAGTGCAG”, the binding signal is 23100 fluorescence intensity (a.u.).
To “GTTAATTTTGTTTAATTAATGGTGGAAGCAGCCATCATCACGGAGTCACCTAGTGCAG” belongs 38200 fluorescence intensity (a.u.); to “TTTAATTACTAATCAATTTCATACATTCATATAGTTTATTCGGAGTCACCTAGTGCAG”, 55600 fluorescence intensity (a.u.); to “GATTATGATTTGGAGAAAATTGCATCCATAAAACATTAATCGGAGTCACCTAGTGCAG”, 8000 fluorescence intensity (a.u.).
With “CGATTTCTTGTTTAATTACTAATCAATTTCATACATTCATCGGAGTCACCTAGTGCAG”, the binding signal is 13400 fluorescence intensity (a.u.).
As for “CTTCTAATTTTGTTAATTGGGAAGACATCATAGAGTGGAACGGAGTCACCTAGTGCAG”, the binding signal was 65400 fluorescence intensity (a.u.).
For “TTGACCAATCAATTACTCACTGGTACGGAAAACACTATAGCGGAGTCACCTAGTGCAG” the value was 23300 fluorescence intensity (a.u.); for “AAATCAATAATTAAATATAGTTTCATAATATATTTATCTTCGGAGTCACCTAGTGCAG”, 22700 fluorescence intensity (a.u.); for “CCATTAATTATGTTGGACATAATTAAGAGAATTTGCTAAACGGAGTCACCTAGTGCAG”, 52300 fluorescence intensity (a.u.).
For the sequence “TGGATTAAACTAATTTACTGATAAGGTGCGTACAAAATTGCGGAGTCACCTAGTGCAG”, the binding signal was 9850 fluorescence intensity (a.u.).
As for “CTATGTCTGTGTTTGATGATTGCAAGCTGATGTGGGATGGCGGAGTCACCTAGTGCAG”, the binding signal was 9180 fluorescence intensity (a.u.).
To “ATCTATCTATCTATCTATCTATCTATCTATCTATCTATCTCGGAGTCACCTAGTGCAG” belongs 20600 fluorescence intensity (a.u.); to “ATCTGTGTAGTCAATTATATTCTCCCTGGGGCCAAACGAACGGAGTCACCTAGTGCAG”, 4100 fluorescence intensity (a.u.); to “CCAGTCAAGGGAACAGATTGACCAATCGTTCACACCAGTGCGGAGTCACCTAGTGCAG”, 18400 fluorescence intensity (a.u.).
For “TGATCTGATTGAACAGTCAATCACAGATTCACAGTAGGACCGGAGTCACCTAGTGCAG” the value was 62500 fluorescence intensity (a.u.).
To “CATTTGACTGAACAAGAACAGTAGGATCAATCTTTGTGCACGGAGTCACCTAGTGCAG” belongs 16900 fluorescence intensity (a.u.); to “ATGACACATGCCGTTGATTGGTTGACACAGATCGGATTCGCGGAGTCACCTAGTGCAG”, 46900 fluorescence intensity (a.u.).
As for “AACACATTGGATTGATTGATCTGTCGCGGAACAGATTGACCGGAGTCACCTAGTGCAG”, the binding signal is 52300 fluorescence intensity (a.u.).
To “TTTGTTGATTTGTTTTGGTTGGATTGATCTGTCGCTTATACGGAGTCACCTAGTGCAG” belongs 25500 fluorescence intensity (a.u.); to “TTCCAACCAATCATAACCCAATAAGAGCAAAATGGAAAACCGGAGTCACCTAGTGCAG”, 4060 fluorescence intensity (a.u.).
For “AGGTGTTGATTTTGGGTGGCGGGCCCAATCGGATAGGCCACGGAGTCACCTAGTGCAG”, the binding signal is 3770 fluorescence intensity (a.u.).
For “CTGAGGACACTTAATGATTGATGCTCATAATATATTGTTTCGGAGTCACCTAGTGCAG”, the binding signal is 17300 fluorescence intensity (a.u.).
Consider “AAAAGCAGGTTTACTTACGCCTCATGTTCTCACACTAATTCGGAGTCACCTAGTGCAG”, for which the binding signal was 24400 fluorescence intensity (a.u.).
To “TCTGTCTGATTTGTAATCTTTTCCCTTGGCTTTGAGCGTGCGGAGTCACCTAGTGCAG” belongs 29400 fluorescence intensity (a.u.); to “GGTCGATCCATCGATTGATGGATCAATAATGCAAGCAAGCCGGAGTCACCTAGTGCAG”, 5030 fluorescence intensity (a.u.).
For “TTTGCCACTAATTAATCTACTAATGGCTTATGATAGTCATCGGAGTCACCTAGTGCAG” the value was 10700 fluorescence intensity (a.u.); for “CTTAATTAATTAATAGCAGCAGCAATGCCACTGTGGCCATCGGAGTCACCTAGTGCAG”, 53500 fluorescence intensity (a.u.); for “TATATATATATAATTATGCATCCTGGTTAGCAATTAATGTCGGAGTCACCTAGTGCAG”, 3400 fluorescence intensity (a.u.).
To “GCAATAATAATTACTGATAGCCACCACTATCAATAATAATCGGAGTCACCTAGTGCAG” belongs 12600 fluorescence intensity (a.u.); to “AATTAATTAATTAGCAATGCAGCATCGTCGATCATTGACCCGGAGTCACCTAGTGCAG”, 62500 fluorescence intensity (a.u.).
